Source: PubChem BioAssay (Tox21)
Records with an inconclusive call do not appear. Calls of active or inactive are those of the source. Unless noted, calls come from the whole dose curve; as a rule, active = well fitted curve in the direction sought with a large enough effect in the repeat runs; inconclusive = weak or mixed curves; inactive = no such curve, though single readings can be large; an effect the other way counts as inactive or inconclusive.

Tests used:
[1] = qHTS assay to identify small molecule antagonists of the glucocorticoid receptor (GR) signaling pathway - cell viability counter screen (AID 720693); note: nearly all actives have a fitted effect of over 55% in size
[2] = qHTS assay for identifying genotoxic compounds that show differential cytotoxicity against isogenic chicken DT40 cell lines with known DNA damage response pathways - wild type cell line (AID 743012); note: nearly all actives have a fitted effect of over 60% in size
Procedure, shortened: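 Cells (DT40 wild type, 300/well) are treated with DMSO-dissolved compounds after a ~0.5 h pre-incubation and kept 40 h at 37 C/5% CO2. Viability is then measured by CellTiter-Glo luminescence following 30 min at room temperature.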

[3] = qHTS assay for identifying genotoxic compounds that show differential cytotoxicity against isogenic chicken DT40 cell lines with known DNA damage response pathways - Rev3 mutant cell line (AID 743014); note: nearly all actives have a fitted effect of over 55% in size
[4] = qHTS assay for identifying genotoxic compounds that show differential cytotoxicity against isogenic chicken DT40 cell lines with known DNA damage response pathways - Rad54/Ku70 mutant cell line (AID 743015); note: nearly all actives have a fitted effect of over 60% in size
[5] = qHTS assay to identify small molecule antagonists of the androgen receptor (AR) signaling pathway - cell viability counter screen (AID 743033; note: nearly all actives have a fitted effect of over 45% in size)
[6] = qHTS assay to identify small molecule antagonists of the androgen receptor (AR) signaling pathway using the MDA cell line - cell viability counter screen (AID 743041; note: nearly all actives have a fitted effect of over 45% in size)
Procedure, shortened: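 MDA-kb2 AR-luc cells (MMTV-luciferase, AR/GR responsive) treated with compounds plus R1881 agonist for 16 h at 37C. CellTiter-Fluor added at 15.5 h; fluorescence read after 30 min in the same wells.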

[7] = qHTS assay to identify small molecule antagonists of the thyroid receptor (TR) signaling pathway - cell viability counter screen (AID 743064); note: nearly all actives have a fitted effect of over 50% in size
Procedure, shortened: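 Same-well viability check: GH3.TRE-Luc cells stimulated with 1 nM T3 alongside test compound for 23.5 h, followed by CellTiter-Fluor fluorescence.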

[8] = qHTS assay to identify small molecule antagonists of the thyroid receptor (TR) signaling pathway (AID 743065); note: series mostly up to about 70 µM; nearly all actives have a fitted effect of over 55% in size
Procedure, shortened: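 GH3.TRE-Luc rat pituitary cells (two TREs driving luciferase) were dosed with compound, then stimulated with 1 nM T3 (final) for 23.5 h at 37 C. ONE-Glo luminescence was the read-out, with CellTiter-Fluor fluorescence as the cytotoxicity counter-screen.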

[9] = tested on: thyroid hormone receptor (rat, GH3 cells); test: qHTS assay to identify small molecule agonists of the thyroid receptor (TR) signaling pathway (AID 743066; calls by dose curve)
[10] = molecular target: Estrogen receptor (Homo sapiens) (UniProt P03372); test: qHTS assay to identify small molecule antagonists of the estrogen receptor alpha (ER-alpha) signaling pathway (AID 743069; active = well fitted curve in the direction sought with a large enough effect in the signal ratio in the repeat runs, not every such curve was filed as active; the % refers to the signal ratio)
Chain of Estrogen receptor (Homo sapiens) (P03372 whole entry, looked up): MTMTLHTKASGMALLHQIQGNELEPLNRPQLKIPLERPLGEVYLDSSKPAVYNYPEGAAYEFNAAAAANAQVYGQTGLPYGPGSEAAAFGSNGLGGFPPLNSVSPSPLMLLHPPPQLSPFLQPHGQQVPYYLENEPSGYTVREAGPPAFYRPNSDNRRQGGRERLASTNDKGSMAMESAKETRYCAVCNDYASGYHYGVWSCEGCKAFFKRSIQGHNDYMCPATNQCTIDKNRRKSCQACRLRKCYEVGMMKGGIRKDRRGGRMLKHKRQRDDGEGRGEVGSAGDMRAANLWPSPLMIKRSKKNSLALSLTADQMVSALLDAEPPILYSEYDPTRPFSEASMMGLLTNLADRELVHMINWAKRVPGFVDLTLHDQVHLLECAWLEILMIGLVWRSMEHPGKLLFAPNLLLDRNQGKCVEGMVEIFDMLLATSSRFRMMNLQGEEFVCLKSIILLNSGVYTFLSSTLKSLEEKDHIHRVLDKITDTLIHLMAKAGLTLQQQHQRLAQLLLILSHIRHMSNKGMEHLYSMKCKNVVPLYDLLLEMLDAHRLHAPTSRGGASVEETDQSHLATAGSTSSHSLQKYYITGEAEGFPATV
Procedure, shortened: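 HEK293 ER-alpha-UAS-bla GripTite cells, held overnight in 2% charcoal-stripped FBS, 5,000 cells/well, preincubated 4 h, then compound plus 17beta-estradiol for 18 h at 37C. Beta-lactamase read by LiveBLAzer B/G FRET substrate, 2 h at room temperature.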

[11] = qHTS assay to identify small molecule antagonists of the estrogen receptor alpha (ER-alpha) signaling pathway - cell viability counter screen (AID 743074; calls by dose curve;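 note: HEK293 cells carrying ER-alpha-UAS-bla reporter stimulated with 17beta-estradiol; nearly all actives have a fitted effect of over 45% in size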)
[12] = molecular target: Estrogen receptor (Homo sapiens) (UniProt P03372); test: qHTS assay to identify small molecule agonists of the estrogen receptor alpha (ER-alpha) signaling pathway (AID 743075; calls by dose curve)
[13] = molecular target: Estrogen receptor (Homo sapiens) (UniProt P03372); test: qHTS assay to identify small molecule agonists of the estrogen receptor alpha (ER-alpha) signaling pathway using the BG1 cell line (AID 743079); note: nearly all actives have a fitted effect of over 20% in size
[14] = qHTS assay to identify small molecule antagonists of the estrogen receptor alpha (ER-alpha) signaling pathway using the BG1 cell line (AID 743080; calls by dose curve;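 note: BG1 cells stimulated with 17beta-estradiol alongside compound; series mostly up to about 70 µM; nearly all actives have a fitted effect of over 25% in size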)
Procedure, shortened: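 BG1-Luc-4E2 cells (endogenous full-length ER-alpha, 4xERE luciferase) hormone-starved 5 days in charcoal-stripped FBS, plated 4,000/well for 24 h, then compound plus 17beta-estradiol for 21.5 h at 37 C; ONE-Glo luminescence read.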

[15] = qHTS assay to identify small molecule antagonists of the estrogen receptor alpha (ER-alpha) signaling pathway using the BG1 cell line - cell viability counter screen (AID 743081);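 note: compound given together with 17beta-estradiol as the ER stimulus; series mostly up to about 70 µM; nearly all actives have a fitted effect of over 45% in size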
Aromatase (Homo sapiens) = Aromatase (Homo sapiens) (UniProt P11511); test: qHTS assay to identify aromatase inhibitors (AID 743083); note: series mostly up to about 70 µM; nearly all actives have a fitted effect of over 55% in size
Chain of Aromatase (Homo sapiens) (P11511 whole entry, looked up): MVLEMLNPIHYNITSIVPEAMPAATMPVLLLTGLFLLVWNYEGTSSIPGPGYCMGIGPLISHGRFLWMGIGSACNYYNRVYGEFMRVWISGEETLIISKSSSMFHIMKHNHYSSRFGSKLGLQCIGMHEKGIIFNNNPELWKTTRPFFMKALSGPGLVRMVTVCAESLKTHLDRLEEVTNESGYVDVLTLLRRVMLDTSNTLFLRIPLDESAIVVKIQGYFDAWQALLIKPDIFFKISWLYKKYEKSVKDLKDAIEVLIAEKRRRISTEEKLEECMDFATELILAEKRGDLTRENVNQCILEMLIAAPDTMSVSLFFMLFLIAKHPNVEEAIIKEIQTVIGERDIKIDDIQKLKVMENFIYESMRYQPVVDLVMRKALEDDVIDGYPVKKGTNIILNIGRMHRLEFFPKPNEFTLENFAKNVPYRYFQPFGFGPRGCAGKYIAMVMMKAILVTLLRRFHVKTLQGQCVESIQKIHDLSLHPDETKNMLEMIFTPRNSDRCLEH

[16] = molecular target: Androgen receptor (Homo sapiens) (UniProt P10275); test: qHTS assay to identify small molecule antagonists of the androgen receptor (AR) signaling pathway (AID 743035; active = well fitted inhibition curve with a large enough effect in the signal ratio in the repeat runs, not every such curve was filed as active; the % refers to the signal ratio)
Chain of Androgen receptor (Homo sapiens) (P10275 whole entry, looked up): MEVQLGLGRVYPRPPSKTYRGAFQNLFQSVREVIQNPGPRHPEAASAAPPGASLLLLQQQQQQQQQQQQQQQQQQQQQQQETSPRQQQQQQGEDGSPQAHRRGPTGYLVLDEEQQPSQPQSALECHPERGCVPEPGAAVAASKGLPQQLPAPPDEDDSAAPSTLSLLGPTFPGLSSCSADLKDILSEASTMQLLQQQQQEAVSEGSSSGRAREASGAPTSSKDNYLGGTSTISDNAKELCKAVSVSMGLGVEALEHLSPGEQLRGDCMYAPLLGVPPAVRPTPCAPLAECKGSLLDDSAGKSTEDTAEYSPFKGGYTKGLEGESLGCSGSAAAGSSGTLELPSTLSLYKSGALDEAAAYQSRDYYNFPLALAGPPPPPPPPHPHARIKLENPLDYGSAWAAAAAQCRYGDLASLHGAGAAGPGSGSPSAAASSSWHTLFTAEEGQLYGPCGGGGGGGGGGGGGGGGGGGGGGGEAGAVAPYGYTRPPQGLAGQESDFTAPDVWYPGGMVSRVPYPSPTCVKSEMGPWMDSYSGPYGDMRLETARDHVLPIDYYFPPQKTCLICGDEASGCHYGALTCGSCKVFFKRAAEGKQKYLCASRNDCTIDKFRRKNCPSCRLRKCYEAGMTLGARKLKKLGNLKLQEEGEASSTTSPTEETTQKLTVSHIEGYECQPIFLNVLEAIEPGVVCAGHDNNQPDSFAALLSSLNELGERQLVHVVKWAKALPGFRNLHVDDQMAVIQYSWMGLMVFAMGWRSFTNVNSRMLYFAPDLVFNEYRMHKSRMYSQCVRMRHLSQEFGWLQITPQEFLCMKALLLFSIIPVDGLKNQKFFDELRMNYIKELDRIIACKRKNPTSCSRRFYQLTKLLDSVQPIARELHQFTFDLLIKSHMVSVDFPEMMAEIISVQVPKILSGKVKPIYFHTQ
Procedure, shortened: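 Antagonism is scored as loss of R1881-driven beta-lactamase reporter expression in HEK293 cells carrying the reporter under a UAS element, after 16 h co-treatment at 37C and a 2 h room-temperature FRET substrate read.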

[17] = molecular target: Androgen receptor (Homo sapiens) (UniProt P10275); test: qHTS assay to identify small molecule agonists of the androgen receptor (AR) signaling pathway (AID 743036; active = well fitted activation curve with a large enough effect in the signal ratio in the repeat runs, with a control signal flat, not every such curve was filed as active; the % refers to the signal ratio)
Procedure, shortened: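 Agonist activity was scored by beta-lactamase reporter fluorescence in stably transfected HEK293 cells exposed to compounds for 16 h at 37C and 5% CO2. Substrate loading took 2 h at room temperature.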

[18] = molecular target: Androgen receptor (Homo sapiens) (UniProt P10275); test: qHTS assay to identify small molecule agonists of the androgen receptor (AR) signaling pathway using the MDA cell line (AID 743040; note: nearly all actives have a fitted effect of over 20% in size)
Procedure, shortened: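 MDA-kb2 breast carcinoma cells carrying MMTV-luciferase (responsive to AR and GR), plated 5 h then treated 16 h with compounds at 37C, 0% CO2. Read-out was ONE-Glo luminescence after 30 min at room temperature.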

[19] = molecular target: Androgen receptor (Homo sapiens) (UniProt P10275); test: qHTS assay to identify small molecule antagonists of the androgen receptor (AR) signaling pathway using the MDA cell line (AID 743042; note: nearly all actives have a fitted effect of over 55% in size)
Procedure, shortened: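 MDA-kb2 breast carcinoma cells carrying MMTV-luciferase (AR/GR responsive) were co-treated with compounds and the agonist R1881 for 16 h at 37C. Inhibition read as ONE-Glo luminescence; CellTiter-Fluor fluorescence measured in parallel for cytotoxicity.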

Measured: Potency

OCCOCCOCCOCCO
not listed: [16] | [17] | [18] | [19]
inactive: all other assays above

O=Nc1ccc(O)cc1
inactive: all assays above

CCCCC(CC)COC(=O)/C=C\C(=O)OCC(CC)CCCC (stereo unspecified)
not listed: [10] | [12] | [13] | [14]
inactive: all other assays above

O=C(O)c1cc(-c2ccccc2)nc2ccccc12
not listed: [10] | [12] | [13] | [14]
inactive: all other assays above

CCCCOCCOCCOC(=O)CCCCC(=O)OCCOCCOCCCC
not listed: [16] | [17] | [18] | [19]
inactive: all other assays above

CCCCCCCCCCCCOCC1CO1 (stereo unspecified)
not listed: [16] | [17] | [18] | [19]
inactive: all other assays above

CC(=O)Nc1ccc(C(=O)O)cc1
not listed: [16] | [17] | [18] | [19]
inactive: all other assays above
